Some structures have more than one record in an assay (separate samples or runs), and their calls can disagree. Calls of active or inactive are those of the source. The calls were made as follows: active = hit-call score of the fitted dose curve at least 0.9, where 1 is the maximum; inactive = score below 0.9.

Read-out in assay [1]: Tissue Factor, F3 (gene 2152)
Description: BSK_CASM3C_TissueFactor: BioMAP Diversity Plus: CASM3C Assay for Tissue Factor Biomarker Activity (AID 2283052).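 Also: cell surface tissue factor protein level read by ELISA.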 The note with it: primary human coronary artery smooth muscle cells; actives raise or lower the signal.

Read-out in assay [2]: Interferon-gamma inducible Protein 10 (IP10), CXCL10 (gene 3627)
Description: BSK_hDFCGF_IP10: BioMAP Diversity Plus: hDFCGF Assay for Interferon-gamma inducible Protein 10 (IP10) Biomarker Activity (AID 2283053). As to conditions: primary human foreskin fibroblasts; actives raise or lower the signal. Put shortly:
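IP-10 levels, quantified by ELISA, are taken from human foreskin fibroblast cultures 24 h after chemical treatment, with DMSO serving as negative control and baseline for bidirectional analysis.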

Read-out in assay [3]: Urokinase-type plasminogen activator receptor (uPAR), PLAUR (gene 5329)
The assay can be described thus: BSK_CASM3C_uPAR: BioMAP Diversity Plus: CASM3C Assay for Urokinase-type plasminogen activator receptor (uPAR) Biomarker Activity (AID 2283054).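 Also: cell-surface uPAR protein level quantified by ELISA.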 As to conditions: primary human coronary artery smooth muscle cells; actives raise or lower the signal.

Read-out in assay [4]: Vascular cell adhesion molecule 1 (VCAM1), VCAM1 (gene 7412)
The assay can be described thus: BSK_CASM3C_VCAM1: BioMAP Diversity Plus: CASM3C Assay for Vascular cell adhesion molecule 1 (VCAM1) Biomarker Activity (AID 2283055).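 Also: VCAM-1 protein level quantified by ELISA on the cells.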 The note with it: primary human coronary artery smooth muscle cells; actives raise or lower the signal.

Read-out in assay [5]: Collagen III, COL3A1 (gene 1281)
The assay can be described thus: BSK_hDFCGF_CollagenIII: BioMAP Diversity Plus: hDFCGF Assay for Collagen III Biomarker Activity (AID 2283056). As to conditions: primary human foreskin fibroblasts; actives raise or lower the signal. The essentials: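 Human foreskin fibroblast primary cultures sampled 24 h after dosing; Collagen III quantified by ELISA. Signal fitted bidirectionally against DMSO baseline.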

Read-out in assay [6]: Epidermal growth factor receptor (EGFR), EGFR (gene 1956)
Description: BSK_hDFCGF_EGFR: BioMAP Diversity Plus: hDFCGF Assay for Epidermal growth factor receptor (EGFR) Biomarker Activity (AID 2283057). As to conditions: primary human foreskin fibroblasts; actives raise or lower the signal. The essentials: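 Measured by ELISA: EGFR levels on primary human foreskin fibroblasts 24 h after chemical treatment, analysed relative to DMSO with bidirectional fitting.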

Read-out in assay [7]: Interleukin-8 (IL8), CXCL8 (gene 3576)
Description: BSK_hDFCGF_IL8: BioMAP Diversity Plus: hDFCGF Assay for Interleukin-8 (IL8) Biomarker Activity (AID 2283058). As to conditions: primary human foreskin fibroblasts; actives raise or lower the signal. The essentials: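 Primary human foreskin fibroblasts (hDFCGF system) dosed with chemical; IL-8 measured by ELISA 24 hours later. Bidirectional curve fitting relative to DMSO baseline; cytotoxicity tracked in parallel cultures by SRB total protein staining.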

The nature of assay [8]: BSK_hDFCGF_Proliferation: Cell Proliferation Assessment in the BioMAP Diversity Plus: hDFCGF Assay (AID 2283059).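 Also: curves fitted for both rise and fall of signal versus DMSO baseline.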 As to conditions: primary human foreskin fibroblasts. The essentials:
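Sub-confluent human foreskin fibroblast cultures receive test chemical […]. Relative cell number is quantified by sulforhodamine B staining (0.1%, after 10% TCA fixation) at 560 nm, with bidirectional fitting referenced to DMSO.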

Read-out in assay [9]: Macrophage colony-stimulating factor (MCSF), CSF1 (gene 1435)
Description: BSK_hDFCGF_MCSF: BioMAP Diversity Plus: hDFCGF Assay for Macrophage colony-stimulating factor (MCSF) Biomarker Activity (AID 2283060). The note with it: primary human foreskin fibroblasts; actives raise or lower the signal. Put shortly: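 Human foreskin fibroblast primary cultures; M-CSF measured by ELISA 24 hours after chemical dosing. Bidirectional fitting relative to DMSO, with overt cytotoxicity tracked by parallel SRB total-protein staining (0.1% SRB, 10% TCA fixation, 560 nm).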

The nature of assay [10]: BSK_hDFCGF_SRB: Viability Assessment in the BioMAP Diversity Plus: hDFCGF Assay (AID 2283061).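 Also: cells exposed to compound for 24 h before the read.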 The note with it: primary human foreskin fibroblasts. The essentials: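 Human foreskin fibroblasts in 96-well plates were treated 24 h. Total protein was measured by 0.1% SRB staining after 10% TCA fixation, read at 560 nm. Data were fitted bidirectionally against DMSO.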

For orientation: AC50 means the concentration at which the activity in the assay is half-maximal. As for `C[Si](C)(C)C(F)(F)C(F)(F)C(F)(F)F`, the result in assay [1], in assay [2], in assay [3], in [4], in [5] and in assay [6] was inactive. For the same molecule, the result in assay [7], in assay [8], in [9] and in assay [10] was inactive. The AC50 in assay [10] was 30 µM (active).

In the case of `C=CN1CCCC1=O`, the result in [1], in [2], in assay [3], in assay [4], in [5] and in [6] was inactive. The result in [7], in [8], in assay [9] and in assay [10] was inactive.

Regarding `CC(C)c1nnc2ccc(-c3ocnc3-c3cc(F)ccc3F)cn12`, the outcome in assay [1], in assay [3], in assay [5], in [6], in assay [7] and in assay [9] was inactive. In addition, the result in assay [10] was inactive. Moreover, the AC50 in assay [2] was 0.628 µM (active); in assay [4], 0.354 µM (active); in assay [8] it was 5.62 µM (active).

Consider `OC[C@H]1O[C@@](CO)(O[C@H]2O[C@H](CO)[C@@H](O)[C@H](O)[C@H]2O)[C@@H](O)[C@@H]1O`, for which the result in [1], in assay [2], in [3], in assay [4], in assay [5] and in assay [7] was inactive. The result in assay [8], in [9] and in assay [10] was inactive.

As for `CNC(C)=O`, the result in assay [1], in assay [2], in assay [3], in [4], in assay [5] and in [7] was inactive. Besides, the outcome in assay [8], in [9] and in [10] was inactive.

As to `NC(=O)NN=Cc1ccc([N+](=O)[O-])o1`, the result in assay [1], in assay [2], in assay [3], in assay [4], in assay [5] and in assay [7] was inactive. Further, the result in [9] and in assay [10] was inactive. For the same molecule, the AC50 in assay [8] is 27.8 µM (active).

`O=C(O)c1ccc2c(c1)nc(C(=O)NC1CCN(C3CC3)CC1)n2Cc1cc(-c2ccc(Cl)s2)on1`: the result in [1], in assay [2], in assay [3], in [4], in [5] and in [6] was inactive. In addition, the outcome in assay [7], in assay [8], in [9] and in [10] was inactive.

On to `O=c1[nH]cnc2c1ncn2[C@H]1CC[C@@H](CO)O1`, for which the outcome in assay [1], in assay [2], in assay [3], in [4], in [5] and in [6] was inactive. For the same molecule, the outcome in assay [7], in assay [8] and in assay [10] was inactive.

`CCCCCCCC1CCC(=O)O1` (stereo not given): the result in assay [1], in assay [2], in assay [3], in [4], in assay [5] and in assay [7] was inactive. Moreover, the outcome in assay [8], in assay [9] and in [10] was inactive.

With `O=C(NO)C1(NS(=O)(=O)c2ccc(Oc3ccc(F)cc3)cc2)CCOCC1`, the result in [1], in [2], in [3], in assay [4], in assay [5] and in assay [7] was inactive. Further, the result in [8], in assay [9] and in assay [10] was inactive.

On to `CCOC(N)=O`, for which the outcome in [1], in assay [2], in assay [3], in [4], in assay [5] and in assay [6] was inactive. The result in assay [7], in assay [8], in assay [9] and in assay [10] was inactive.

Turning to `CCCCCCCCN(C)C`, the outcome in assay [1], in [2], in assay [3], in [4], in assay [5] and in assay [7] was inactive. The result in assay [8], in assay [9] and in assay [10] was inactive.

As for `COCc1nnc(-c2ccc[n+]([O-])c2)n1-c1c(Cl)c(Cl)cc2[nH]c(=O)c(=O)[nH]c12`, the result in assay [1], in assay [2], in assay [3], in assay [4], in [5] and in [7] was inactive. For the same molecule, the outcome in [8], in [9] and in [10] was inactive.

In the case of `S=P(N1CC1)(N1CC1)N1CC1`, the result in [1], in assay [2], in assay [3], in assay [4], in assay [5] and in assay [7] was inactive. The outcome in assay [9] and in assay [10] was inactive. Besides, in assay [8], the AC50 is 18.2 µM (active).

With `OCC(CO)(CO)CO`, the outcome in [1], in assay [2], in [3], in assay [4], in assay [5] and in assay [7] was inactive. Also, the result in assay [8], in assay [9] and in assay [10] was inactive.

On to `c1ccc(C(O[C@@H]2CCCN(CCc3ccc4c(c3)OCO4)C2)c2ccccc2)cc1`, for which the result in [1], in assay [3], in assay [4] and in [7] was inactive. Moreover, the AC50 in [2] is 26 µM (active); in assay [5], 5.39 µM (active); in [9], 20 µM (active); in assay [10] it was 29 µM (active).

For the molecule `O=C(O)[C@H](O)[C@@H](O)C(=O)O`, the outcome in [1], in assay [2], in assay [3], in assay [4], in assay [5] and in assay [7] was inactive. The outcome in assay [8], in [9] and in assay [10] was inactive.

Regarding `Cc1nc(-c2ccccn2)ncc1C(=O)Nn1cc(C)c2cc(F)ccc21`, the result in assay [1], in assay [2], in assay [3], in [4], in assay [5] and in assay [7] was inactive. The result in assay [8], in assay [9] and in assay [10] was inactive.

Consider `CCCCCCCC/C=C\CCCCCCCC(=O)OC[C@@H](O)[C@H]1OC[C@H](O)[C@H]1O`, for which the outcome in assay [1], in [2], in assay [3], in assay [4], in assay [5] and in assay [7] was inactive. For the same molecule, the result in assay [8], in [9] and in assay [10] was inactive.

As for `c1ccc2cc3ccccc3cc2c1`, the result in assay [1], in assay [2], in [3], in assay [4], in assay [5] and in [7] was inactive. Further, the result in assay [8], in assay [9] and in assay [10] was inactive.

The record behind these values is PubChem BioAssay (EPA / NIEHS).
